Our source for the activation values is PubChem BioAssay AID1523 (The Scripps Research Institute Molecular Screening Center, 2009).

The target in this assay is Sphingosine 1-phosphate receptor 4 (Homo sapiens) (UniProt O95977). Kind of assay: activators of human S1P4 signalling – cell-based, high throughput, confirmation (AID 1523).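 Also: 0% = vehicle and 100% = full reference agonist response.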 Particulars: S1P4 agonist cell-based reporter assay; at 4.98 µM; active compounds read high.

Molecules are shown by their SMILES. The list shows a part of the results. A number with no mark means an inactive call. Rule as the data show it: active = activation above about 12%; inactive = the rest.

Sequence of Sphingosine 1-phosphate receptor 4 (Homo sapiens) (O95977 whole entry, looked up): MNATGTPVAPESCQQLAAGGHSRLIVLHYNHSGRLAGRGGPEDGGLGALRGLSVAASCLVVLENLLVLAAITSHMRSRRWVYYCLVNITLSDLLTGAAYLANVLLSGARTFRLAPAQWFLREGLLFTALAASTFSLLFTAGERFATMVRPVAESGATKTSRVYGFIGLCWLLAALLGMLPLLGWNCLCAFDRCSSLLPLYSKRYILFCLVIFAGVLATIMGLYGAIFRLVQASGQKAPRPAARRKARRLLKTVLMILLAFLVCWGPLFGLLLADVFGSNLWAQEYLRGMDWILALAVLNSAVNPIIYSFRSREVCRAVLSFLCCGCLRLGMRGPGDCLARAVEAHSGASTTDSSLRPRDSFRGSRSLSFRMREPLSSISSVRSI

`CC(C)N(CC#CCC1(O)c2ccccc2-c2ccccc21)C(C)C`: the activation is -2.04%.
